These results are taken from PubChem BioAssay (NCI).

Assay in all cases: NCI-60 one-dose screen, 48 h (100 = growth as untreated, 0 = no growth, -100 = all killed)
In one test the test system is A549/ATCC NSCLC. The conditions noted are these: 10 µM unless noted.
For another test, the system named is 786-0 renal. The conditions noted are these: 10 µM unless noted.
The test system of the next test is DU-145 prostate. The conditions noted are these: 10 µM unless noted.
The subject of the next test is SF-268 CNS. To be noted: 10 µM unless noted.
A further test concerns SF-539 CNS. The conditions noted are these: 10 µM unless noted.
The test system of a further test is HCT-15 colon. The conditions noted are these: 10 µM.
Another test relates to SNB-75 CNS. To be noted: 10 µM unless noted.
For another test, the system named is SNB-19 CNS. The conditions noted are these: 10 µM unless noted.
A further test has as its system UACC-62 melanoma. To be noted: 10 µM unless noted.
A further test deals with SN12C renal. To be noted: 10 µM unless noted.
A further test has as its system TK-10 renal. To be noted: 10 µM unless noted.
A further test has as its system ACHN renal. To be noted: 10 µM unless noted.
The next test deals with HL-60(TB) leukemia. To be noted: 10 µM unless noted.
The next test deals with OVCAR-8 ovarian. The conditions noted are these: 10 µM unless noted.
The test system of a further test is OVCAR-5 ovarian. The conditions noted are these: 10 µM unless noted.
Another test has as its system OVCAR-3 ovarian. To be noted: 10 µM unless noted.
A further test has as its system NCI/ADR-RES ovarian. The conditions noted are these: 10 µM unless noted.
Another test concerns T-47D breast. To be noted: 10 µM unless noted.
The test system of a further test is MDA-MB-435 melanoma. The conditions noted are these: 10 µM unless noted.
Another test relates to MCF7 breast. The conditions noted are these: 10 µM unless noted.

About 83,000 compounds went through this panel and 20% of them were active in at least one assay; those are over-represented in the sample as a whole.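 Results are percent growth after 48 hours of single-concentration exposure. 100 means growth as in untreated cells, lower positive values show inhibition; negative values down to -100 show cell death.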 Active and inactive are the calls of the source. Rule for the calls: active = growth percent below 10; inactive = the rest.

As for `CCC[CH2][Sn]1([CH2]CCC)[O]C(=O)c2cccc([N+](=O)[O-])c2C(=O)[O]1`, the growth in the test on A549/ATCC NSCLC was 42.4% (inactive); in the test on 786-0 renal, -97.3% (active); with DU-145 prostate, -96.7% (active); with SF-268 CNS, -90.1% (active); in the test on SF-539 CNS, -99.5% (active); in the test with HCT-15 colon, -85.5% (active). Besides, the growth with SNB-75 CNS is -82.3% (active); in the test with SNB-19 CNS it was -92.8% (active); with UACC-62 melanoma, -88.3% (active); in the test with SN12C renal, -83.4% (active); in the test with TK-10 renal it was -95.7% (active); in the test with ACHN renal it was -100% (active). Also, the growth in the test with HL-60(TB) leukemia was -48.2% (active); with OVCAR-8 ovarian, -93.1% (active); with OVCAR-5 ovarian it was -95.6% (active); in the test on OVCAR-3 ovarian it was -99.3% (active); in the test with NCI/ADR-RES ovarian, -54.4% (active); with T-47D breast, -76.3% (active). Also, the figures for the growth with MDA-MB-435 melanoma and with MCF7 breast were -99.2% (active) and -99% (active), respectively.

As to `Oc1ccc(Br)cc1CN1CCN(Cc2ccc(Cl)cc2)CC1`, the growth with A549/ATCC NSCLC is 62.3% (inactive); in the test on 786-0 renal it was 107% (inactive); in the test on DU-145 prostate, 88.5% (inactive); in the test on SF-268 CNS, 64.2% (inactive); in the test with SF-539 CNS, 92.9% (inactive); in the test on HCT-15 colon, 59.7% (inactive). In addition, the growth is 51.5% (inactive) in the test on SNB-75 CNS; 87.8% (inactive) in the test on SNB-19 CNS; 50.7% (inactive) in the test on UACC-62 melanoma; 89.6% (inactive) in the test with SN12C renal; 106% (inactive) in the test on TK-10 renal; 83.3% (inactive) in the test with ACHN renal. In addition, the growth with HL-60(TB) leukemia was 47.5% (inactive); with OVCAR-8 ovarian, 60.6% (inactive); in the test with OVCAR-5 ovarian, 97.7% (inactive); in the test on OVCAR-3 ovarian, 67.8% (inactive); in the test on NCI/ADR-RES ovarian, 82.2% (inactive); in the test with T-47D breast, 65.1% (inactive). The results for the growth in the test on MDA-MB-435 melanoma and in the test with MCF7 breast were 12.8% (inactive) and 34.5% (inactive), respectively.

For the compound `C[C@]12C[C@H](O)[C@H]3[C@@H](CCC4=CC(=O)CC[C@@]43C)[C@@H]1CC[C@@H]2O`, the growth in the test with 786-0 renal was 107% (inactive); with DU-145 prostate, 112% (inactive); in the test with SF-268 CNS, 105% (inactive); in the test on SF-539 CNS it was 99% (inactive); in the test with HCT-15 colon it was 100% (inactive); in the test with SNB-75 CNS, 85.7% (inactive). Moreover, the growth is 104% (inactive) in the test with SNB-19 CNS; 98.5% (inactive) with UACC-62 melanoma; 101% (inactive) in the test on SN12C renal; 101% (inactive) in the test with ACHN renal; 105% (inactive) with HL-60(TB) leukemia; 114% (inactive) in the test on OVCAR-8 ovarian. For the same compound, the growth in the test on OVCAR-5 ovarian was 105% (inactive); in the test on OVCAR-3 ovarian it was 112% (inactive); in the test on NCI/ADR-RES ovarian, 104% (inactive); in the test on T-47D breast, 105% (inactive); in the test on MDA-MB-435 melanoma, 101% (inactive); with MCF7 breast, 103% (inactive).

Turning to `Cc1nnc([S-])s1.[Au+].c1ccc([PH+](c2ccccc2)c2ccccc2)cc1`, the growth with A549/ATCC NSCLC is 74.6% (inactive); in the test on 786-0 renal, -29.7% (active); in the test on DU-145 prostate it was 18.6% (inactive); in the test with SF-268 CNS, 7.17% (active); in the test with SF-539 CNS, -22.9% (active); in the test on HCT-15 colon, -76% (active). In addition, the growth in the test on SNB-75 CNS is -76.3% (active); in the test with SNB-19 CNS, 19.2% (inactive); in the test on UACC-62 melanoma it was -31% (active); with SN12C renal, 6.71% (active); with TK-10 renal, -61.5% (active); in the test with ACHN renal, -89.4% (active). In addition, the growth was -15.2% (active) with HL-60(TB) leukemia; 15.9% (inactive) with OVCAR-8 ovarian; 63.6% (inactive) in the test with OVCAR-5 ovarian; -96.3% (active) in the test on OVCAR-3 ovarian; 63.4% (inactive) in the test with NCI/ADR-RES ovarian; -40.2% (active) in the test with T-47D breast. Moreover, the growth in the test with MDA-MB-435 melanoma is 5.65% (active); with MCF7 breast, -64.1% (active).

For the compound `Cn1cnnc1[S-].[Au+].c1ccc([PH+](c2ccccc2)c2ccccc2)cc1`, the growth is 78.8% (inactive) with A549/ATCC NSCLC; 1.78% (active) in the test on 786-0 renal; 33.6% (inactive) with DU-145 prostate; 12.5% (inactive) in the test on SF-268 CNS; 15.4% (inactive) in the test on SF-539 CNS; -67.4% (active) in the test on HCT-15 colon. For the same compound, the growth with SNB-75 CNS was -62.3% (active); in the test with SNB-19 CNS, 11.4% (inactive); in the test with UACC-62 melanoma it was -15.1% (active); with SN12C renal it was 15.9% (inactive); in the test on TK-10 renal, -44.5% (active); with ACHN renal, -42.3% (active). The growth with HL-60(TB) leukemia is -12.7% (active); with OVCAR-8 ovarian, 20.3% (inactive); in the test with OVCAR-5 ovarian, 91.9% (inactive); in the test with OVCAR-3 ovarian, -81.2% (active); in the test with NCI/ADR-RES ovarian, 69.5% (inactive); in the test on T-47D breast, -16.6% (active). The growth is 11.1% (inactive) with MDA-MB-435 melanoma and -56.5% (active) in the test on MCF7 breast.

Take `Oc1c(Br)cc(Br)cc1Br.[Cu+2]`: the growth was 98% (inactive) in the test on A549/ATCC NSCLC; 115% (inactive) with 786-0 renal; 108% (inactive) in the test with DU-145 prostate; 105% (inactive) with SF-268 CNS; 107% (inactive) in the test with SF-539 CNS; 108% (inactive) with HCT-15 colon. For the same compound, the growth with SNB-75 CNS is 98.7% (inactive); in the test with SNB-19 CNS, 118% (inactive); in the test with UACC-62 melanoma it was 109% (inactive); in the test on SN12C renal it was 110% (inactive); in the test on ACHN renal, 105% (inactive); with HL-60(TB) leukemia it was 87.9% (inactive). For the same compound, the growth in the test with OVCAR-8 ovarian was 103% (inactive); in the test on OVCAR-5 ovarian, 120% (inactive); in the test with OVCAR-3 ovarian it was 109% (inactive); with NCI/ADR-RES ovarian it was 105% (inactive); with T-47D breast, 119% (inactive); in the test on MDA-MB-435 melanoma, 105% (inactive). In the test on MCF7 breast, the growth is 101% (inactive).

For `C/C1=C/C(=O)O[C@@H]2C[C@@H](CC[C@H](C)/C=C\C=C\CC1)O[C@@](OCCc1ccccc1)([C@@H]1CSC(=O)N1)C2`, the growth in the test with A549/ATCC NSCLC was 15.4% (inactive); in the test with 786-0 renal, 9.36% (active); in the test on DU-145 prostate it was -2.11% (active); in the test on SF-268 CNS, -42.9% (active); in the test on SF-539 CNS, 9.84% (active); with HCT-15 colon it was 46.3% (inactive). For the same compound, the growth in the test on SNB-75 CNS was -62.8% (active); in the test with SNB-19 CNS it was 21.5% (inactive); in the test with UACC-62 melanoma, 24.3% (inactive); in the test on SN12C renal it was 39.1% (inactive); in the test on TK-10 renal, -68.1% (active); with ACHN renal, 7.46% (active). Further, the growth in the test with HL-60(TB) leukemia was 90.6% (inactive); in the test on OVCAR-8 ovarian, 46.2% (inactive); with OVCAR-5 ovarian it was 11.2% (inactive); in the test on OVCAR-3 ovarian it was -48.7% (active); in the test with NCI/ADR-RES ovarian, 48.4% (inactive); in the test on T-47D breast it was 61% (inactive). The growth in the test on MDA-MB-435 melanoma was 16.7% (inactive).

In the case of `O=C1C(Cc2ccccc2)N=C(c2cccc(O)c2)c2ccc(Cl)cc2N1CC1CC1` (centres undefined), the growth is 94.1% [30 µM] (inactive) in the test on UACC-62 melanoma, 105% [30 µM] (inactive) with TK-10 renal and 76.3% [30 µM] (inactive) in the test on MCF7 breast.
